Source: paper PMC6919601, “Identification of Plasmodium dipeptidyl aminopeptidase allosteric inhibitors by high throughput screening” (PLoS ONE, 2019)
The whole screen tested about 110,000 compounds, of which about 230 (0.21%) showed an effect of 50% or more. Only a selection was taken, and strong results are over-represented in it overall.

Molecular target: DPAP1 (Plasmodium falciparum, UniProt Q8IIJ9)
Test: primary screen, percent inhibition; read by cleavage of a fluorogenic dipeptide substrate; higher = more effect of the substance
Parameters: species or system P. falciparum D10 trophozoite lysates; single well
Method: HTS was performed in black 384-well plates. The first and last two columns of each plate contained our negative (DMSO) and positive (10 μM JCP410) controls, and the 20 central columns the test compounds at 10 μM. Compounds were first diluted 50-fold into assay buffer (50 mM sodium acetate, 5 mM MgCl2, 10 mM β-mercaptoethanol, and 0.1% CHAPS, pH 5.5) from a 10 mM DMSO stock plates. One microliter of this 200 μM intermediate stock plate was dispensed into the assay plate. […] After 30 min, the reaction was quenched with 20 μL of 0.5 M acetic acid, and the fluorescent intensity measured at 523 nm (λex = 492 nm) using an Analyst HT multimode plate reader (Molecular Devices).
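Also: 30 min substrate incubation versus DMSO and 10 µM JCP410 controls.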

DPAP1, sequence (Q8IIJ9 whole entry, looked up): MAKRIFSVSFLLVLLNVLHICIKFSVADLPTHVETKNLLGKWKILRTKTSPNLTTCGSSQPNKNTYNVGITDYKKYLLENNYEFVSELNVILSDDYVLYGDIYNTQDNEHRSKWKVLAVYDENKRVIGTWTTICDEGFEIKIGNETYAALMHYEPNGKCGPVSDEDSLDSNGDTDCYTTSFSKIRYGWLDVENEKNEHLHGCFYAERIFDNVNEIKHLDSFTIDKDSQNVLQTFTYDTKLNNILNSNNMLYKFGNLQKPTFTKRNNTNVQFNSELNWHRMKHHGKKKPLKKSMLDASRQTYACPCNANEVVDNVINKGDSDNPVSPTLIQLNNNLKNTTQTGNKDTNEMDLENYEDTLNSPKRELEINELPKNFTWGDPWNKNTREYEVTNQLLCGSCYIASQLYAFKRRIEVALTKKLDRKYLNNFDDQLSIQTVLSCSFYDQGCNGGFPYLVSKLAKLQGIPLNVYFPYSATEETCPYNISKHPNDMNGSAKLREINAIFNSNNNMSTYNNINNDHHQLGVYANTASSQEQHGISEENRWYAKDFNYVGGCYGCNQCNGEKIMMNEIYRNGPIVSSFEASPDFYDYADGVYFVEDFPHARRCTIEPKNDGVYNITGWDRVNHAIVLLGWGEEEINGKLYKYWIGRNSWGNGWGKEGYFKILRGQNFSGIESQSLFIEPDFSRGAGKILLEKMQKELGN

Question: Which “% Inhibition @ 10 uM” value does the source give for `Cc1ccc(S(=O)(=O)Nc2nnc(C)s2)cc1` here?
Answer: -1.77%

Question: How did the “% Inhibition @ 10 uM” value turn out when `Cc1ccc(C2CC(=O)N3CN(CCc4ccccc4)CSC3=C2C#N)cc1` (stereo not shown) was run?
Answer: 64%

Question: Which “% Inhibition @ 10 uM” value does the source give for `COc1cc(-c2cc(NC(=O)c3noc4c3COc3ccccc3-4)on2)cc(OC)c1OC` here?
Answer: 4.86%

Question: For `Cn1cc(CCC(=O)NCc2ccccn2)c2ccccc21`, which “% Inhibition @ 10 uM” value is on record?
Answer: 3.28%

Question: For `OCCN(Cc1ccccc1)CC1CC=CCC1` (stereo not shown), which “% Inhibition @ 10 uM” value is on record?
Answer: 1.38%

Question: For `CC1CCCCN1CCNc1ncnc2onc(-c3ccc(Cl)cc3)c12` (stereo not shown), which “% Inhibition @ 10 uM” value is on record?
Answer: -3.95%

Question: For `COc1ccccc1-c1c(C)c(CC(C)C)nc(N)c1C#N`, which “% Inhibition @ 10 uM” value is on record?
Answer: 0.5%

Question: For `CC(=O)c1c(S)nc(-c2ccccc2)nc1N1CCN(Cc2ccccc2)CC1`, which “% Inhibition @ 10 uM” value is on record?
Answer: 29.2%

Question: `CCC(Oc1ccccc1)C(=O)Nc1ncccc1Cl` (stereo not shown) was tested. Which “% Inhibition @ 10 uM” value did it give?
Answer: -3.75%

Question: How did the “% Inhibition @ 10 uM” value turn out when `O=C(Nc1ccc(Br)cn1)c1cc2n(n1)C(C(F)(F)F)CC(c1ccccc1)N2` (stereo not shown) was run?
Answer: 50.4%

Question: With `NC(=O)c1c(NC(=O)COc2ccc(Cl)cc2)sc2c1CCCCCC2` as the compound, how does the “% Inhibition @ 10 uM” value read?
Answer: -4.33%

Question: For `CCCCCOc1ccc(C2NC(C(=O)O)CS2)cc1` (stereo not shown), which “% Inhibition @ 10 uM” value is on record?
Answer: -2.54%

Question: Which “% Inhibition @ 10 uM” value does the source give for `CC(=O)Nc1ccc(Nc2nc(-c3c(C)nc4cc(C)ccn34)cs2)cc1` here?
Answer: 25.6%

Question: With `O=C(CN1CCOCC1)c1c[nH]c2ccccc12` as the compound, how does the “% Inhibition @ 10 uM” value read?
Answer: 7.5%

Question: Which “% Inhibition @ 10 uM” value does the source give for `CC(C)n1c(-c2ccccc2)nc2ccccc21` here?
Answer: -0.769%

Question: `CCOC(=O)C1=C(O)/C(=C\c2cc(C)n(-c3ccccc3C(F)(F)F)c2C)N=C1C` was tested. Which “% Inhibition @ 10 uM” value did it give?
Answer: 52.7%

Question: Which “% Inhibition @ 10 uM” value does the source give for `CN(C)CC1CSCCC1(O)c1ccccc1` (stereo not shown) here?
Answer: 85.1%

Question: How did the “% Inhibition @ 10 uM” value turn out when `NC(=O)C1CCN(C(=O)COCc2cc(-c3ccc4c(c3)OCO4)on2)CC1` was run?
Answer: -4.1%

Question: `CCCCCc1nc(N)c(C#N)c(-c2ccccc2)c1CCCC` was tested. Which “% Inhibition @ 10 uM” value did it give?
Answer: -5.9%

Question: Which “% Inhibition @ 10 uM” value does the source give for `CCc1ccc(C2CC(=O)N3CN(C4CCCCC4)CSC3=C2C#N)cc1` (stereo not shown) here?
Answer: 64.5%

Question: How did the “% Inhibition @ 10 uM” value turn out when `NS(=O)(=O)c1ccc(NC(=O)c2cccs2)cc1` was run?
Answer: 7.24%

Question: Which “% Inhibition @ 10 uM” value does the source give for `Cc1ccc2oc(=O)c3cc(C(=O)N4CCC(C)CC4)sc3c2c1` here?
Answer: 0.809%

Question: Which “% Inhibition @ 10 uM” value does the source give for `COCC(=O)Nc1nc2nccc(C)n2n1` here?
Answer: -1.31%

Question: With `c1ccc(-c2nc3c4cnn(-c5ccccc5)c4ncn3n2)cc1` as the compound, how does the “% Inhibition @ 10 uM” value read?
Answer: -6.09%

Question: For `COc1ccccc1CNC(=O)Nc1noc2c1COc1ccccc1-2`, which “% Inhibition @ 10 uM” value is on record?
Answer: -0.539%

Question: With `Cc1nc(NC(=O)c2ccccc2Cl)ccc1Br` as the compound, how does the “% Inhibition @ 10 uM” value read?
Answer: -2.67%

Question: With `N#Cc1c(C(F)(F)F)cc(-c2cccs2)nc1SCc1ccncc1` as the compound, how does the “% Inhibition @ 10 uM” value read?
Answer: 57.7%

Question: With `COc1cc(C2C(C#N)=C(N)OC3=C2C(=O)CCC3)ccc1OCC(=O)Nc1ccc(C)cc1C` (stereo not shown) as the compound, how does the “% Inhibition @ 10 uM” value read?
Answer: 0.851%

Question: `Cc1cc2ccccc2n1CCNC(=O)C(c1ccccc1)c1ccccc1` was tested. Which “% Inhibition @ 10 uM” value did it give?
Answer: -4.89%

Question: How did the “% Inhibition @ 10 uM” value turn out when `CC(C)(C)n1ncc2c(=O)n(Cc3c(F)cccc3Cl)cnc21` was run?
Answer: -1.75%

Question: `C=C(C)Cn1c(C(C)NC(=O)CCC)nc2ccccc21` (stereo not shown) was tested. Which “% Inhibition @ 10 uM” value did it give?
Answer: 1.41%

Question: How did the “% Inhibition @ 10 uM” value turn out when `CC(C)CCn1nnc2sc3c(c2c1=O)CCC(C)C3` (stereo not shown) was run?
Answer: -6.78%

Question: How did the “% Inhibition @ 10 uM” value turn out when `COC(=O)c1sccc1-n1c(S)c(C#N)c(N)c(C#N)c1=N` was run?
Answer: -2.21%

Question: With `Cc1nc2c(C(=O)n3ccnc3)cnn2c(C)c1Cc1ccccc1Cl` as the compound, how does the “% Inhibition @ 10 uM” value read?
Answer: -0.406%

Question: With `Cn1c2ccccc2c2cnn(CC(=O)N3CCN(c4ccccn4)CC3)c(=O)c21` as the compound, how does the “% Inhibition @ 10 uM” value read?
Answer: 4.53%

Question: For `COC(=O)c1sc2nc(-c3ccccc3)cc(-c3ccc(OC)cc3)c2c1N`, which “% Inhibition @ 10 uM” value is on record?
Answer: 2.79%

Question: `CCOc1ccc(-c2cc(NC(=O)c3noc4c3COc3ccccc3-4)on2)cc1OCC` was tested. Which “% Inhibition @ 10 uM” value did it give?
Answer: -1.72%

Question: With `O=C(c1ccc(Br)cc1)N1CCN(c2ccc(F)cc2)CC1` as the compound, how does the “% Inhibition @ 10 uM” value read?
Answer: 0.815%

Question: How did the “% Inhibition @ 10 uM” value turn out when `Cc1ccc(CNC(=O)c2noc3c2COc2ccccc2-3)cc1` was run?
Answer: 72.8%

Question: For `CSCCCN(C)CCc1ccccn1`, which “% Inhibition @ 10 uM” value is on record?
Answer: -7.56%

Question: Which “% Inhibition @ 10 uM” value does the source give for `CN(Cc1cnn(-c2ccccc2)c1)S(=O)(=O)c1ccc(-c2cc(C(F)(F)F)no2)s1` here?
Answer: 1.05%

Question: Which “% Inhibition @ 10 uM” value does the source give for `O=c1c2c3c(sc2[nH]c(=S)n1-c1ccccc1)CN(Cc1ccccc1)CC3` here?
Answer: 57.7%

Question: `Cc1cc(C)c2c(n1)sc1c(=O)oc(C)nc12` was tested. Which “% Inhibition @ 10 uM” value did it give?
Answer: -0.13%

Question: For `CCc1ccc(C2c3c(oc4ccccc4c3=O)C(=O)N2c2nc(C)c(C(=O)OC)s2)cc1` (stereo not shown), which “% Inhibition @ 10 uM” value is on record?
Answer: -1.86%

Question: How did the “% Inhibition @ 10 uM” value turn out when `CC(C)Cc1c(C#N)c(N)nc(S)c1C#N` was run?
Answer: 78.5%

Question: Which “% Inhibition @ 10 uM” value does the source give for `O=C(Nc1cnc2ccccc2c1O)N1CCC(Cc2ccccc2)CC1` here?
Answer: 5.43%

Question: How did the “% Inhibition @ 10 uM” value turn out when `Cc1ccc(C2C(C#N)=C(N)SC(N)=C2C#N)o1` was run?
Answer: 47.9%

Question: For `CCCCNC(=O)C(CC)n1nc(C)c2sc3ccccc3c2c1=O` (stereo not shown), which “% Inhibition @ 10 uM” value is on record?
Answer: -2.61%

Question: How did the “% Inhibition @ 10 uM” value turn out when `Cc1cc(-c2ccc(N)cc2)nc2ccc3ccccc3c12` was run?
Answer: 52.7%

Question: `Cc1cccc(CCNC(=O)c2cc3c(s2)-c2ccccc2OC3)c1` was tested. Which “% Inhibition @ 10 uM” value did it give?
Answer: -4.85%

Question: For `CCOC(=O)/C=C(\C)N1N=C2c3ccc(OC)cc3CCC2C1c1ccc(F)cc1` (stereo not shown), which “% Inhibition @ 10 uM” value is on record?
Answer: -1.77%

Question: With `O=C(NCCc1c[nH]c2ccccc12)c1noc2c1COc1ccccc1-2` as the compound, how does the “% Inhibition @ 10 uM” value read?
Answer: 91.5%
